SMILES strings stand for the structures. Active and inactive are the calls of the source. How the source made its calls: active means hit-call score of the fitted dose curve at least 0.9, where 1 is the maximum; inactive means score below 0.9.

For orientation: AC50 means the concentration at which the activity in the assay is half-maximal.

Holding throughout (details): mRNA level, 48 h; actives raise or lower the signal
Read-out in assay [1]: Peroxisomal acyl-coenzyme A oxidase 1 (ACOX1) gene, ACOX1 (gene 51)
As to the kind of experiment: LTEA_HepaRG_ACOX1: Life Technologies and Expression Analysis (LTEA) Assay for Peroxisomal acyl-coenzyme A oxidase 1 (ACOX1) gene using HepaRG (AID 2283467). The gist of the method: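 HepaRG cells, plated 48 h then switched to serum-free induction medium, were exposed in duplicate for 48 h to 8-point half-log concentrations up to 100 uM in 0.5% DMSO. ACOX1 mRNA was measured by qRT-PCR, normalized to ACTB/GAPDH/POLR2A, and fitted bidirectionally versus DMSO.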

Read-out in assay [2]: Alkaline Phosphatase, Placental (ALPP) gene, ALPP (gene 250)
As to the kind of experiment: LTEA_HepaRG_ALPP: Life Technologies and Expression Analysis (LTEA) Assay for Alkaline Phosphatase, Placental (ALPP) gene using HepaRG (AID 2283468). In a few lines: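 HepaRG cells plated 48 h, then exposed in duplicate for 48 h in serum-free induction medium to 8-point half-log series from 100 uM in 0.5% DMSO. ALPP mRNA by TaqMan qRT-PCR, normalized to ACTB/GAPDH/POLR2A; bidirectional fit versus DMSO.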

Read-out in assay [3]: Bcl-2 (BAD) gene, BAD (gene 572)
As to the kind of experiment: LTEA_HepaRG_BAD: Life Technologies and Expression Analysis (LTEA) Assay for Bcl-2 (BAD) gene using HepaRG (AID 2283469). The gist of the method:
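Differentiated HepaRG cells were exposed in duplicate in 0.5% DMSO for 48 h to eight-point half-log concentrations up to 100 uM. BAD mRNA was measured by Fluidigm TaqMan qRT-PCR, normalized to ACTB, GAPDH and POLR2A, and fitted bidirectionally against DMSO.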

Read-out in assay [4]: Bcl-2 (BAX) gene, BAX (gene 581)
Description: LTEA_HepaRG_BAX: Life Technologies and Expression Analysis (LTEA) Assay for Bcl-2 (BAX) gene using HepaRG (AID 2283470). In a few lines:
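HepaRG (human liver), 48 h exposure, duplicate wells. 8-pt curve, half-log from 100 uM, 0.5% DMSO. BAX transcript by TaqMan qRT-PCR; ACTB/GAPDH/POLR2A normalization; gain or loss vs DMSO baseline.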

Read-out in assay [5]: adenosine kinase (ADK) gene, ADK (gene 132)
Description: LTEA_HepaRG_ADK: Life Technologies and Expression Analysis (LTEA) Assay for adenosine kinase (ADK) gene using HepaRG (AID 2283471). The gist of the method: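 HepaRG (human liver), 48 h chemical exposure, 8-pt half-log series, top 100 uM, 0.5% DMSO vehicle. Readout: ADK mRNA by qRT-PCR vs housekeeping genes; bidirectional curve fit relative to DMSO baseline.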

Read-out in assay [6]: Alpha-fetoprotein (AFP) gene, AFP (gene 174)
As to the kind of experiment: LTEA_HepaRG_AFP: Life Technologies and Expression Analysis (LTEA) Assay for Alpha-fetoprotein (AFP) gene using HepaRG (AID 2283472). The gist of the method:
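HepaRG, single lot; 48 h post-plating -> serum-free induction medium; cpd 8-pt, 100 uM top, half-log, 0.5% DMSO, duplicate, 48 h. RNA -> qRT-PCR AFP, norm ACTB/GAPDH/POLR2A. Bidirectional fit vs DMSO.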

Read-out in assay [7]: Apoptosis regulator Bcl-2 (Homo sapiens) (UniProt P10415)
Description: LTEA_HepaRG_BCL2: Life Technologies and Expression Analysis (LTEA) Assay for Bcl-2 gene using HepaRG (AID 2283475). In a few lines: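 HepaRG, plated 48 h then switched to serum-free induction medium; dosed 48 h, 8 conc. (max 100 uM, half-log steps), duplicate, 0.5% DMSO. Lysis in RLT, RNA isolated, TaqMan qRT-PCR for BCL2; ACTB/GAPDH/POLR2A normalisation; bidirectional fit vs DMSO.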

Read-out in assay [8]: Bcl-2 (BID) gene, BID (gene 637)
As to the kind of experiment: LTEA_HepaRG_BID: Life Technologies and Expression Analysis (LTEA) Assay for Bcl-2 (BID) gene using HepaRG (AID 2283476). The gist of the method:
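Transcript levels of BID, measured by qRT-PCR and normalized to three housekeeping genes, were fitted bidirectionally against DMSO controls. Cells were HepaRG, dosed 48 h at up to 100 uM.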

Read-out in another assay: Caspase-3 (Homo sapiens) (UniProt P42574)
As to the kind of experiment: LTEA_HepaRG_CASP3: Life Technologies and Expression Analysis (LTEA) Assay for cysteine-aspartic acid protease (CASP3) using HepaRG (AID 2283477). The gist of the method:
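Differentiated HepaRG cells, plated 48 h, were treated in duplicate in serum-free induction medium for 48 h with eight half-log concentrations up to 100 uM in 0.5% DMSO. CASP3 mRNA measured by qRT-PCR, normalized to ACTB, GAPDH, POLR2A.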

Read-out in assay [9]: Cytochrome P450 (CYP24A1), CYP24A1 (gene 1591)
As to the kind of experiment: LTEA_HepaRG_CYP24A1: Life Technologies and Expression Analysis (LTEA) Assay for Cytochrome P450 (CYP24A1) using HepaRG (AID 2283478). The gist of the method: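 HepaRG cells plated 48 h, then exposed in duplicate in serum-free induction medium for 48 h to 8-point half-log series from 100 uM in 0.5% DMSO. CYP24A1 mRNA by Fluidigm qRT-PCR, normalized to ACTB, GAPDH, POLR2A; bidirectional fit versus DMSO.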

Read-out in assay [10]: Cytochrome P450 (CYP1A2), CYP1A2 (gene 1544)
Description: LTEA_HepaRG_CYP1A2: Life Technologies and Expression Analysis (LTEA) Assay for Cytochrome P450 (CYP1A2) using HepaRG (AID 2283479). In a few lines:
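Differentiated human HepaRG cells in serum-free induction medium exposed 48 hours in duplicate to 8 half-log concentrations from 100 uM, 0.5% DMSO. CYP1A2 mRNA quantified by qRT-PCR, normalized to ACTB, GAPDH and POLR2A; bidirectional fitting versus DMSO.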

Read-out in assay [11]: cysteine-aspartic acid protease (CASP8), CASP8 (gene 841)
As to the kind of experiment: LTEA_HepaRG_CASP8: Life Technologies and Expression Analysis (LTEA) Assay for cysteine-aspartic acid protease (CASP8) using HepaRG (AID 2283480). The gist of the method: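 Differentiated HepaRG cells in serum-free induction medium, 48 h exposure, eight-point half-log series from 100 uM in 0.5% DMSO, duplicates. CASP8 mRNA by qRT-PCR, normalized to ACTB, GAPDH, POLR2A; bidirectional fit versus DMSO.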

Read-out in assay [12]: Cytochrome P450 (CYP2B6), CYP2B6 (gene 1555)
Description: LTEA_HepaRG_CYP2B6: Life Technologies and Expression Analysis (LTEA) Assay for Cytochrome P450 (CYP2B6) using HepaRG (AID 2283481). In a few lines: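 Differentiated human HepaRG cells in serum-free induction medium, dosed in duplicate for 48 h over 8 half-log concentrations topping at 100 uM (0.5% DMSO). CYP2B6 mRNA measured by TaqMan qRT-PCR, normalized to ACTB, GAPDH, POLR2A; bidirectional fit versus DMSO.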

Read-out in assay [13]: Cytochrome P450 2C19 (Homo sapiens) (UniProt P33261)
Description: LTEA_HepaRG_CYP2C19: Life Technologies and Expression Analysis (LTEA) Assay for CYP2C19 using HepaRG (AID 2283482). In a few lines:
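Differentiated HepaRG cells in serum-free induction medium exposed 48 h in duplicate, 8 concentrations from 100 uM by half-log steps in 0.5% DMSO. CYP2C19 mRNA measured by TaqMan qRT-PCR, normalized to ACTB, GAPDH, POLR2A. Bidirectional fit versus DMSO.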

Read-out in another assay: CYP2C8 (gene 1558)
Description: LTEA_HepaRG_CYP2C8: Life Technologies and Expression Analysis (LTEA) Assay for CYP2C8 using HepaRG (AID 2283483). In a few lines:
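Differentiated HepaRG cells in serum-free induction medium exposed 48 h in duplicate to 8 half-log concentrations from 100 uM in 0.5% DMSO. CYP2C8 mRNA by qRT-PCR normalized to ACTB, GAPDH, POLR2A; bidirectional fit versus DMSO.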

Read-out in a further assay: CYP2C9 (gene 1559)
Description: LTEA_HepaRG_CYP2C9: Life Technologies and Expression Analysis (LTEA) Assay for CYP2C9 using HepaRG (AID 2283484). The gist of the method: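 Differentiated human HepaRG cells in serum-free induction medium were exposed 48 h to chemicals in 8-point half-log series from 100 uM (0.5% DMSO), in duplicate. CYP2C9 mRNA was measured by qRT-PCR, normalized to ACTB/GAPDH/POLR2A, with bidirectional fitting versus DMSO.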

Read-out in assay [14]: Apolipoprotein A-V (APOA5) gene, APOA5 (gene 116519)
Description: LTEA_HepaRG_APOA5: Life Technologies and Expression Analysis (LTEA) Assay for Apolipoprotein A-V (APOA5) gene using HepaRG (AID 2283474). In a few lines:
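Differentiated HepaRG cells in serum-free induction medium, exposed 48 h in duplicate to eight half-log concentrations topping at 100 uM (0.5% DMSO). APOA5 mRNA by Fluidigm TaqMan qRT-PCR, normalized to ACTB, GAPDH and POLR2A; bidirectional fit versus DMSO.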

Read-out in the next assay: BCL2L11 (gene 10018)
As to the kind of experiment: LTEA_HepaRG_BCL2L11: Life Technologies and Expression Analysis (LTEA) Assay for Bcl-2 (BCL2L11) gene using HepaRG (AID 2283473). In a few lines: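 Differentiated human HepaRG cells were exposed 48 h in serum-free induction medium to eight half-log concentrations up to 100 uM in 0.5% DMSO, in duplicate. BCL2L11 mRNA was quantified by TaqMan qRT-PCR, normalized to ACTB, GAPDH and POLR2A; induction or repression fitted versus DMSO.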

Sequence of Cytochrome P450 2C19 (Homo sapiens) (P33261 whole entry, looked up): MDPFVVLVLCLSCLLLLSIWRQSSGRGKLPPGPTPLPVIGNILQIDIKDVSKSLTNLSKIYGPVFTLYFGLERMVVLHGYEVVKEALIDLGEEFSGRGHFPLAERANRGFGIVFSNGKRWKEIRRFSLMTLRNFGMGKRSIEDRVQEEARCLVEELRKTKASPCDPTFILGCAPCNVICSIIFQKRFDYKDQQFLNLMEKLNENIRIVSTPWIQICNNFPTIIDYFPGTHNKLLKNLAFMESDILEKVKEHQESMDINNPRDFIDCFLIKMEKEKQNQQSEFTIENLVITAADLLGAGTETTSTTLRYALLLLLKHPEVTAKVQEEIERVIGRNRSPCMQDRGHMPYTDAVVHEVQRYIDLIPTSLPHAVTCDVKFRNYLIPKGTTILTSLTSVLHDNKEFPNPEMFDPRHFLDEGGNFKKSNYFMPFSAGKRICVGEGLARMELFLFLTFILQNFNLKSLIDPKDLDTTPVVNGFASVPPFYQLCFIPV
Sequence of Apoptosis regulator Bcl-2 (Homo sapiens) (P10415 whole entry, looked up): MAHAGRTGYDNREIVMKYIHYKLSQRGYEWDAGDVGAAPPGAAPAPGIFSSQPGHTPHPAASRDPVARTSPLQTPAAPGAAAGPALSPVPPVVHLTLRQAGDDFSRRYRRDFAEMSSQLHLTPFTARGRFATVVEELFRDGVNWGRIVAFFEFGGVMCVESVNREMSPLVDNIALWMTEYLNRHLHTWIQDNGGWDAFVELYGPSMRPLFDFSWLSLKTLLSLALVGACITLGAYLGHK
Sequence of Caspase-3 (Homo sapiens) (P42574 whole entry, looked up): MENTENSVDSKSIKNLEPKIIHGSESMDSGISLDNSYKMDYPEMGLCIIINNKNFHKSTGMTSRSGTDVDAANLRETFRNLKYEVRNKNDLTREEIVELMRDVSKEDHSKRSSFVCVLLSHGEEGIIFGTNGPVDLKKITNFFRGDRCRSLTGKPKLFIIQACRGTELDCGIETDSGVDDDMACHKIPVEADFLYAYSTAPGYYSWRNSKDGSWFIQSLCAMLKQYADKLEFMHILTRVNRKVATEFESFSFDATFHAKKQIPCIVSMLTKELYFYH

As to `O=C(Nc1ccccc1)Nc1ccnc(Cl)c1`, the AC50 in assay [1] is 73.7 µM (active); in assay [2] it was 3.48 µM (active); in assay [3] it was 74.2 µM (active); in assay [5] it was 78.2 µM (active); in [6], 25.2 µM (active); in assay [7] it was 69.8 µM (active). In addition, the half-maximal activity concentration (AC50) in the assay with Caspase-3 (Homo sapiens) is 69.9 µM (active); in assay [10], 25.8 µM (active); in assay [12], 88.4 µM (active); in assay [13], 79 µM (active); in the assay with CYP2C9 (gene 1559) it was 75.6 µM (active). Moreover, the result (in [4]; in [8]; in assay [9]; in [11]; with CYP2C8 (gene 1558)) was inactive.

For `COc1nc(NC(C)C)nc(NC(C)C)n1`, the outcome in [1], in assay [2], in [3], in assay [4], in assay [5] and in assay [6] was inactive. Also, the compound was called inactive (in assay [14]; in assay [7]; in assay [8]; with Caspase-3 (Homo sapiens); in [9]; in assay [11]). For the same compound, the result with CYP2C8 (gene 1558) and in the assay with CYP2C9 (gene 1559) was inactive. Moreover, the AC50 is 44.9 µM (active) in assay [10], 6.01 µM (active) in [12] and 9.99 µM (active) in [13].

As to `CC(C)C1(C)N=C(c2nc3ccccc3cc2C(=O)O)NC1=O` (stereo unspecified), the call in [1], in assay [2], in [3], in assay [4], in assay [5] and in [6] was inactive. In addition, the compound was called inactive (in assay [14]; in [7]; in [8]; in the assay with Caspase-3 (Homo sapiens); in [9]; in assay [11]). Besides, the compound was called inactive with CYP2C8 (gene 1558) and with CYP2C9 (gene 1559). The AC50 in assay [10] is 28.7 µM (active); in assay [12], 6.39 µM (active); in [13], 14.1 µM (active).

In the case of `CCNc1nc(Cl)nc(NCC)n1`, the result in [1], in assay [2], in [3], in assay [4], in [5] and in assay [6] was inactive. For the same compound, the compound was classed as inactive (with BCL2L11 (gene 10018); in [7]; in assay [8]; with Caspase-3 (Homo sapiens); in assay [9]; in assay [11]). The call (in assay [13]; with CYP2C8 (gene 1558); with CYP2C9 (gene 1559)) was inactive. Moreover, the figures for the AC50 in [10] and in assay [12] were 50 µM (active) and 11.3 µM (active), respectively.

In the case of `CNC(=S)S`, the compound was called inactive in assay [1], in assay [2], in assay [3], in [4], in assay [5] and in assay [6]. The compound was classed as inactive (in assay [14]; in assay [7]; in [8]; in the assay with Caspase-3 (Homo sapiens); in assay [9]; in assay [11]). In addition, the outcome (in assay [13]; with CYP2C8 (gene 1558); with CYP2C9 (gene 1559)) was inactive. In addition, the AC50 in assay [10] was 50 µM (active); in assay [12], 29.7 µM (active).

With `CNC(=O)ON=CC(C)(C)SC`, the compound was classed as inactive in [1], in assay [2], in assay [3], in assay [4], in assay [5] and in assay [6]. Besides, the compound was called inactive (in the assay with BCL2L11 (gene 10018); in assay [7]; in assay [8]; with Caspase-3 (Homo sapiens); in assay [9]; in [10]). Besides, the compound was classed as inactive (in assay [11]; in assay [13]; with CYP2C8 (gene 1558); with CYP2C9 (gene 1559)). In addition, in [12], the AC50 is 50 µM (active).

Source of the values: PubChem BioAssay (EPA / NIEHS).
